This is a sample that favours compounds with a hit; in the whole collection about 2.7% have one here.
TCR CD3 inh – blocks the human TCR-CD3 interaction; hit rate 0.37% among 360,000; TAMRA-labeled TCR probe fluorescence, biochemical; inhibition, % at 9.4 µM; AID 651800; in the data active means inhibition above about 19%;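 further: recombinant mutant TCR 2C K166C tagged with TAMRA read by polarization; 0% = receptor in buffer alone and 100% = receptor with positive control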
PAFAH1B3 FP inh – PAFAH1B3 (human) inhibition | Q15102 | inhibition, % at 3.39 µM | recombinant PAFAH1B3, FP-rhodamine probe, fluorescence polarization | hit rate 0.28% among 340,000;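 active means inhibition above the screen-wide average of all tested compounds plus 3 SD, cut at about 25% in these data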;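 further: 0% = enzyme with DMSO only and 100% = wells lacking PAFAH1B3 protein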
Target sequence (Q15102 whole entry, looked up): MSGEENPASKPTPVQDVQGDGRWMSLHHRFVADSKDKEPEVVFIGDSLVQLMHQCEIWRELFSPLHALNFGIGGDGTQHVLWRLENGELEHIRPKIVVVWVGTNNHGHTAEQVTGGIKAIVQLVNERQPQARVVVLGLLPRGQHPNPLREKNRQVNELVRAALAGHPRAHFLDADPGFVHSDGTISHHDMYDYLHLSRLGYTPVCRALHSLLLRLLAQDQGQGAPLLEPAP
pPAFAH FP inh – pPAFAH (human) enzyme inhibition. Q13093. recombinant pPAFAH, FP-rhodamine probe fluorescence polarization. inhibition, % at 3.39 µM. hit rate 1.5% among 330,000;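 active means inhibition above the mean inhibition across the screen plus 3 SD, cut at about 25% in these data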;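 further: inhibitors block binding of the rhodamine activity-based probe so polarization drops; 0% = enzyme with DMSO and 100% = wells lacking pPAFAH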
PAFAH1B2 inh – PAFAH1B2 (human) inhibition; inhibition, % at 3.39 µM; recombinant PAFAH1B2, FP-rhodamine activity probe, fluorescence polarization; hit rate 1.2% among 340,000; P68402; AID 492953;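 active means inhibition above the mean of all tested compounds plus 3 SD, cut at about 24% in these data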;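 further: 0% = enzyme with DMSO and 100% = wells lacking PAFAH1B2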
Target sequence (P68402 whole entry, looked up): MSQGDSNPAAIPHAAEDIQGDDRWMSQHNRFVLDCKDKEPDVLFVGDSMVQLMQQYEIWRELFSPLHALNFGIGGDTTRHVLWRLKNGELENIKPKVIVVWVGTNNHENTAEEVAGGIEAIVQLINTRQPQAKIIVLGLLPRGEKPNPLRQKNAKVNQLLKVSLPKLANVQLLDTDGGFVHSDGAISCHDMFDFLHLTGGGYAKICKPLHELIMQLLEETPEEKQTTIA
PAFAH2 inh – PAFAH2 (human) inhibition. recombinant PAFAH2, FP-rhodamine activity probe, fluorescence polarization. AID 492956. inhibition, % at 3.39 µM. hit rate 0.99% among 340,000;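 active means inhibition above the mean over all tested compounds plus 3 SD, cut at about 30% in these data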;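 further: inhibitors block probe labeling of enzyme so polarization drops; 0% = enzyme with DMSO and 100% = wells lacking PAFAH2 protein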
Active calls of the source: *; / = no result given.

SMILES | TCR CD3 inh | PAFAH1B3 FP inh | pPAFAH FP inh | PAFAH1B2 inh | PAFAH2 inh
CC1(NC(=O)c2ccccc2)CCN(CCCc2ccccc2)C1=O (stereo not given) | 10.9 | 12.9 | 0.4 | 2.0 | 1.4
COc1ccc(S(=O)(=O)Nc2ccccc2C)cc1C(=O)N1CCOCC1 | -2.1 | 3.4 | 25.6* | 1.3 | 7.8
COC(=O)c1cc(C)nc2c1C(=O)C(=O)C=C2N1CCOCC1 | -3.5 | 73.0* | 6.1 | 28.3* | 55.6*
O=S(=O)(c1ccc(Cl)cc1)N1CCN(c2ccc(N3CCOCC3)nn2)CC1 | -3.5 | -2.1 | 4.7 | 26.4* | -4.9
Cc1ccc(S(=O)(=O)N2[C@@H](c3ccc(Cl)cc3)C(C(=O)O)=C[C@H]2C(C)(C)C)cc1 | 6.1 | 2.7 | 1.1 | 51.1* | -2.3
C=CCn1c(=O)[nH]c2nc3cc(N=CN(C)C)c(C)cc3nc2c1=O | 8.6 | 2.2 | 3.7 | 2.4 | -1.0
C=CCCC(=O)N(C)CCO | -3.4 | 10.4 | 1.9 | 6.5 | -3.5
CSc1ccc(CN2CCN(CC=C(C)C)C(CCO)C2)cc1 (stereo not given) | -6.3 | 9.7 | 25.4* | -0.6 | -4.6
CC(C)c1ccc(OCC(=O)NC(C)c2ccccc2)cc1 (stereo not given) | 0.8 | 4.5 | 11.2 | 29.2* | -2.3
CN(Cc1ccsc1)C(=O)Cn1cc(Br)ccc1=O | -2.9 | 2.9 | 0.7 | 2.7 | -0.6
CC(C)CCNC(=O)[C@@H](Cc1ccccc1)NC(=O)[C@H]1O[C@@H](n2ccc(=O)[nH]c2=O)[C@H](O)[C@@H]1O | 5.6 | / | / | / | /
CCC(=O)c1c(NC(CC)CO)cc(C)oc1=O (stereo not given) | 6.0 | 5.2 | 4.6 | 5.3 | 1.1
COc1ccc([C@@H]2CC(=O)[C@@H]3CN(S(=O)(=O)c4ccc(C)cc4)[C@H](c4cccc(Cl)c4)C[C@@H]3N2S(=O)(=O)c2ccccc2)cc1 | -4.3 | / | / | / | /
Cc1oc2ccc(NS(=O)(=O)c3ccccc3)cc2c1C(=O)Nc1ccccc1 | 8.3 | 2.8 | 32.7* | 7.9 | 1.4
Cc1nnc2nc(-c3ccccc3)nc(-c3ccccc3)n12 | -6.5 | 6.1 | -0.7 | 9.7 | 0.5
COc1ccc(-c2cc(-c3ccc(OC)c(OC)c3)n[nH]2)c(O)c1 | 1.9 | 2.5 | 24.6* | 4.7 | 4.2
O=S(=O)(/N=C(/NS(=O)(=O)c1ccccc1)c1ccccc1)c1ccccc1 | 6.1 | 3.6 | 1.4 | 27.6* | 1.0
COc1ccc(/C=C2\Oc3cc(OC(=O)N4CCOCC4)ccc3C2=O)cc1 | -3.5 | 6.9 | 27.0* | 4.8 | 11.6
COc1ccc(C(=O)NC(=S)Nc2ccc3oc(=O)ccc3c2)cc1OC | 2.5 | 6.7 | -10.8 | -2.7 | -5.1
O=C(N/N=C/c1ccc(O)c2ncccc12)c1cccc(Br)c1 | 0.2 | 25.7* | 26.6* | 16.8 | 12.9
CCCCC(=O)Nc1nc(C)c(-c2csc(Nc3ccccc3OC)n2)s1 | -15.5 | 6.5 | 17.4 | 9.2 | -0.6
Nc1ccc(N)c(C(=O)O)c1 | / | 69.3* | 34.2* | 46.9* | 66.3*
O=c1c2ccccc2nc(-c2ccco2)n1/N=C/c1ccccc1O | 1.7 | -3.5 | 5.5 | -0.2 | -0.8
O=c1oc(-c2ccc(O)c(O)c2)cc2cccc(O)c12 | 11.0 | 2.2 | 25.1* | -0.7 | 17.4
CCOc1ccc(NS(=O)(=O)c2ccc(C(=O)NCCN3CCOCC3)cc2)cc1 | -0.6 | 3.6 | 32.3* | -1.8 | -0.7
Cc1cc(C)c(NC(=O)COC(=O)Cc2cccs2)c(C)c1 | -3.6 | 9.6 | 25.7* | 0.9 | 3.0
O=C(Cc1ccc(Br)cc1)NCCc1ccc(Cl)cc1Cl | -5.5 | -1.5 | -0.1 | 27.3* | -3.5
